Several values for one entry are separate records, joined by “and”; a condition that tells them apart may be missing. Identical values can stand only once. Hit rate of the full screen: of about 5,500 compounds, about 2,000 (36%) were called active. Not shown: some 18% with an inconclusive outcome. Rule as the data show it: active = normalized growth mostly below about 0.91 (no sharp cut-off); inconclusive = no clear call, values can overlap the other calls; inactive = mostly above about 0.92. The list shows a part of the results.
Experiment: chemical genetic growth profiling, strain panel (AID 1159580);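 also: tested at 20 µM; growth read once vehicle control cultures reached saturation at 30 °C; 1 = growth at the plate median or of vehicle wells; lower values mean less growth of the strain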
Conditions: S. cerevisiae deletion strains, growth OD

Measured: normalized growth

O=C(O)COc1cc(Cl)c(Cl)cc1Cl
inactive: locus YAL013W, strain DEP1, stronger effect = lower value 1 | locus YAL021C, strain ccr4, stronger effect = lower value 0.984 | locus YAL026C, strain drs2, stronger effect = lower value 1 | locus YAL030W, strain snc1, stronger effect = lower value 1.01 | locus YBL061C, strain skt5, stronger effect = lower value 1 | locus YBR009C, strain hhf1, stronger effect = lower value 1 | locus YBR021W, strain FUR4, stronger effect = lower value 1.01 | locus YBR023C, strain chs3, stronger effect = lower value 1 | locus YBR171W, strain sec66, stronger effect = lower value 0.998 | locus YBR229C, strain ROT2, stronger effect = lower value 1.01 | locus YBR231C, strain swc5, stronger effect = lower value 1 | locus YBR279W, strain paf1, stronger effect = lower value 1 | locus YCL011C, strain gbp2, stronger effect = lower value 1 | locus YCL016C, strain dcc1, stronger effect = lower value 0.988 | locus YCL029C, strain bik1, stronger effect = lower value 1.02 | locus YCL061C, strain MRC1, stronger effect = lower value 1 | locus YCL069W, strain vba3, stronger effect = lower value 0.993 | locus YCR088W, strain abp1, stronger effect = lower value 1 | locus YDL005C, strain med2, stronger effect = lower value 0.995 | locus YDL035C, strain GPR1, stronger effect = lower value 1.02 | locus YDL040C, strain nat1, stronger effect = lower value 0.994 | locus YDL074C, strain BRE1, stronger effect = lower value 1.01 | locus YDL101C, strain DUN1, stronger effect = lower value 0.982 | locus YDL134C, strain PPH21, stronger effect = lower value 1.01 | locus YDL185W, strain tfp1, stronger effect = lower value 1.03 | locus YDL192W, strain arf1, stronger effect = lower value 1.02 | locus YDR001C, strain nth1, stronger effect = lower value 1.01 | locus YDR069C, strain doa4, stronger effect = lower value 0.994 | locus YDR101C, strain arx1, stronger effect = lower value 1.02 | locus YDR137W, strain rgp1, stronger effect = lower value 1.05 | locus YDR150W, strain NUM1, stronger effect = lower value 1 | locus YDR159W, strain sac3, stronger effect = lower value 0.999 | locus YDR162C, strain NBP2, stronger effect = lower value 1 | locus YDR195W, strain ref2 0.952 | locus YDR297W, strain sur2, stronger effect = lower value 1 | locus YDR318W, strain mcm21, stronger effect = lower value 1.02 | locus YDR334W, strain swr1, stronger effect = lower value 0.998 | locus YDR335W, strain msn5, stronger effect = lower value 0.994 | locus YDR388W, stronger effect = lower value 1.02 | locus YDR392W, strain spt3, stronger effect = lower value 1.01 | locus YDR502C, strain sam2, stronger effect = lower value 1.01 | locus YEL003W, strain gim4, stronger effect = lower value 1.02 | locus YEL037C, strain rad23, stronger effect = lower value 1.01 | locus YEL061C, strain CIN8 (second series), stronger effect = lower value 0.999 | locus YEL061C, strain CIN8, stronger effect = lower value 1 | locus YER015W, strain faa2, stronger effect = lower value 1 | locus YER016W, strain bim1, stronger effect = lower value 1 | locus YER110C, stronger effect = lower value 1.02 | locus YER111C, strain swi4, stronger effect = lower value 0.993 | locus YER155C, strain BEM2 (second series), stronger effect = lower value 0.989 | locus YER155C, strain BEM2, stronger effect = lower value 1.01 | locus YER167W, strain BCK2, stronger effect = lower value 1.02 | locus YFR010W, strain ubp6, stronger effect = lower value 1 | locus YGL078C, strain dbp3, stronger effect = lower value 1.02 | locus YGL086W, strain mad1, stronger effect = lower value 1.01 | locus YGL167C, strain pmr1, stronger effect = lower value 1 | locus YGL173C, strain kem1, stronger effect = lower value 0.994 | locus YGL227W, strain vid30, stronger effect = lower value 1 | locus YGL240W, strain doc1, stronger effect = lower value 0.999 | locus YGL248W, strain PDE1, stronger effect = lower value 1.02 | locus YGL253W, strain hxk2, stronger effect = lower value 0.995 | locus YGR078C, strain PAC10, stronger effect = lower value 1.02 | locus YGR135W, strain pre9, stronger effect = lower value 1.03 | locus YGR229C, strain SMI1, stronger effect = lower value 1.02 | locus YGR252W, strain gcn5, stronger effect = lower value 1.04 | locus YHR013C, strain ard1, stronger effect = lower value 0.997 | locus YHR027C, strain rpn1, stronger effect = lower value 0.998 | locus YHR030C, strain SLT2, stronger effect = lower value 1.01 | locus YHR079C, strain IRE1 (second series), stronger effect = lower value 1.02 | locus YHR079C, strain IRE1, stronger effect = lower value 1.02 | locus YHR094C, strain hxt1, stronger effect = lower value 1.02 | locus YHR129C, strain ARP1, stronger effect = lower value 1.01 | locus YHR142W, strain chs7, stronger effect = lower value 1 | locus YHR200W, strain rpn10, stronger effect = lower value 1.01 | locus YIL066C, strain RNR3, stronger effect = lower value 1.03 | locus YIL073C, strain SPO22, stronger effect = lower value 1.09 | locus YIL125W, strain kgd1, stronger effect = lower value 1.02 | locus YIR030C, strain dcg1, stronger effect = lower value 1.02 | locus YJL092W, strain hpr5, stronger effect = lower value 0.999 | locus YJL095W, strain BCK1 (second series), stronger effect = lower value 0.994 | locus YJL095W, strain BCK1, stronger effect = lower value 1.02 and 1.03 | locus YJL115W, strain asf1, stronger effect = lower value 0.991 | locus YJL129C, strain trk1, stronger effect = lower value 0.998 | locus YJL134W, strain LCB3, stronger effect = lower value 1.01 | locus YJL154C, strain vps35, stronger effect = lower value 0.998 | locus YJL164C, strain tpk1, stronger effect = lower value 1.01 | locus YJL166W, strain qcr8, stronger effect = lower value 1.01 | locus YJL168C, strain set2, stronger effect = lower value 1.02 | locus YJL187C, strain SWE1 (second series), stronger effect = lower value 1.01 | locus YJL187C, strain SWE1, stronger effect = lower value 1 | locus YJR043C, strain POL32, stronger effect = lower value 1.01 | locus YJR066W, strain TOR1, stronger effect = lower value 0.94

— PubChem BioAssay AID1159580 (chemical genetic matrix, 2015)
